A word on the IC50: it is the concentration at which inhibition is half-maximal.

The whole screen tested about 2,200 compounds, of which about 1,200 (55%) were called active. The limit is not given here; nearly all actives have IC50 up to about 92 µM. So high a share suggests a set chosen from earlier hits. The list shows a part of the results.

The experiment can be described thus: counter assay for TAg ATPase ADP read-out – biochemical, ADP-Hunter, fluorescence, counter-screen (AID 2501).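 Also: purified T antigen ATPase.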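 As to inhibition: higher means more inhibition.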 The note with it: series mostly up to 100 µM. For orientation: A counterscreen serves to expose hits that act by an unwanted route or on another target.
As for `O=C(Nc1ccon1)c1cc2ccccc2oc1=O`, the IC50 entry was “inactive”.
With `CCCc1cc(C(=O)N2CCCC(C(=O)c3cccc4ccccc34)C2)n(C)n1` (stereo not given), the IC50 entry was “inactive”.
The figure for `Oc1ccc(/C=C/c2cc(O)cc(O)c2)cc1` is 11.3 µM (active).
The figure for `COc1cc(/C=N/NC(=O)C2COc3ccccc3O2)ccc1O` (stereo not given) is 3.2 µM (active); for `O=C(NCc1ccco1)Nc1cccs1` it is “inactive”; for `O=C(O)/C=C/C(=O)c1ccc2c(c1)CCc1ccccc1-2` it is “inactive”.
As for `CCOc1ccc(NC(=O)Cn2sc3nc(C)cc(C)c3c2=O)cc1`, the IC50 entry was “inactive”.
The entry for `NC(=O)NCCCC(=O)OCC(=O)c1ccc2ccccc2c1` is “inactive”.
Next, `COc1ccc(NC2CCCN(C(=O)c3ccc(OC)o3)C2)cc1` (stereo not given): 10.4 µM (active); `CCOc1cc(N2CCOCC2)c(OCC)cc1NC(C)C(=O)N1CCC(C)CC1` (stereo not given): 5.37 µM (active).
Regarding `CCOc1cc(/C=C2/N=C(C)C(C(=O)OC)=C2O)ccc1O`, the IC50 is 3.91 µM (active).
Consider `c1ccc(-c2cccc(-c3ccccn3)n2)nc1`, for which the IC50 entry was “inactive”.
For `Cc1cc(C)c2c(c1)NC(C(=O)O)C1CC=CC21` (stereo not given), the IC50 result is “inactive”.
As to `CCc1cc(=O)oc2cc(OCC(N)=O)c(Cl)cc12`, the IC50 entry is “inactive”.
The figure for `CN(C)c1ccc(NC(=O)CN2C(=O)CC(c3ccccc3)=Nc3ccccc32)cc1` is 5.09 µM (active); for `CCOc1ccc(OCCC(=O)OCC(=O)Nc2cc(OCC)c(N3CCOCC3)cc2OCC)cc1` it is 8.04 µM (active); for `CC(C)C(=O)Nc1ccc(O)c(-c2csc(N)n2)c1` it is 10.3 µM (active).
As to `O/N=C/c1ccc2ccccc2c1`, the IC50 result was “inactive”.
As to `CC(C)=CCc1c(O)c(CC=C(C)C)c2c(c1O)-c1cc(O)c(O)cc1CC2`, the IC50 result is “inactive”.
Next, `COC(=O)c1[nH]c2ccc(Br)cc2c1NC(=O)Oc1ccccc1`: “inactive”; `COc1cc([N+](=O)[O-])cc(/C=N/NC(=O)CC#N)c1O`: “inactive”; `O=S(=O)(Nc1cccc(-c2cn3ccsc3n2)c1)c1ccc(F)cc1`: “inactive”.
On to `CCCn1c(=O)c2ccccc2n2c(=S)[nH]nc12`, for which the IC50 was 3.07 µM (active).
The entry for `Oc1ccc2c(c1)C1CCCC1(N1CCOCC1)O2` (stereo not given) is “inactive”; for `C=CCOc1cccc(CNc2ccc3[nH]c(=O)[nH]c3c2)c1` it is 4.29 µM (active); for `Cc1ccccc1NC(=O)c1cc(N)ccc1N1CCCCC1` it is 5.41 µM (active).
Next, `O=C(O)C(c1ccccc1)N1C(=O)/C(=C\c2ccc(O)c(O)c2)SC1=S` (stereo not given): 8.33 µM (active); `O=C(O)CSCC(=O)Nc1ccc(-c2nc3ccccc3s2)cc1`: “inactive”; `COCCCNC(=S)N/N=C/c1ccc(O)cc1`: 1.83 µM (active).
For `Nc1ccc(OC(=O)Nc2ccc(O)cc2)cc1`, the IC50 was 3.47 µM (active).
Take `COc1cc(/C=C2\SC(=S)N(NS(=O)(=O)c3ccc(C)cc3)C2=O)ccc1O`: the IC50 was 8.48 µM (active).
Next, `COc1cc(/C=N/N=C2/C(=O)Nc3ccccc32)ccc1O`: 4.52 µM (active).
Next, `COc1ccc(CCNC(=O)c2cc(-c3ccc4c(c3)OCO4)on2)cc1OC`: “inactive”.
Turning to `O=C(Cc1coc(-c2ccc(F)cc2)n1)NCc1ccccc1`, the IC50 result is “inactive”.
Next, `COc1ccc2nc3ccccc3nc2c1N`: 19.9 µM (active).
In the case of `COc1ccc(NC2CCCN(C(=O)c3ccc(C(C)=O)cc3)C2)cc1` (stereo not given), the IC50 was 2.06 µM (active).
Next, `CCN(CC)c1ccc(NC(=O)CSc2nnc(N)s2)cc1C`: 8.65 µM (active); `CCOC(=O)C1(Cc2ccccc2)CCN(Cc2cnn(C(C)C)c2)CC1`: 26.4 µM (active); `CN1CCc2cccc3c2[C@H]1Cc1ccc(O)c(O)c1-3`: “inactive”.
Turning to `Cn1c(SCC(=O)N/N=C/c2ccc(O)c(O)c2)nc2ccccc21`, the IC50 was 6.12 µM (active).
In the case of `O=C(Nc1ccc(O)cc1)/C(=C/c1ccco1)NC(=O)c1ccccc1`, the IC50 is 3.43 µM (active).
`CS(=O)(=O)c1ccc(NC(=O)CCN2C(=O)C3CCCCC3C2=O)cc1` (stereo not given): the IC50 entry is “inactive”.
With `O=C1CCCC(O)=C1N=Nc1ccc(C(=O)O)cc1`, the IC50 entry was “inactive”.
The entry for `O=C1CC(=O)N(Cc2ccco2)C(=O)N1` is “inactive”; for `CC(C)(C)c1cc[n+](C2=C([O-])c3ccccc3C(=O)/C2=N\S(=O)(=O)c2ccccc2)cc1` it is “inactive”.
The entry for `Cc1c(CCC(=O)NCCCC(=O)O)c(=O)oc2cc3oc4c(c3cc12)CCCC4` is “inactive”.
Turning to `COC(=O)CN(c1ccccc1F)S(=O)(=O)c1ccccc1`, the IC50 result is “inactive”.
The entry for `O=c1[nH]c(=S)[nH]c2c1C(c1ccc(Br)cc1)c1c([nH]c(=S)[nH]c1=O)O2` is “inactive”; for `C=CCn1c(-c2ccc3ncccc3c2)n[nH]c1=S` it is “inactive”; for `O=C(OC1CCCCC1=O)c1cc(=O)c2ccccc2o1` (stereo not given) it is “inactive”.
Next, `COc1cc(OC)c(C2CC(=O)N3CN(C)CSC3=C2C#N)cc1OC` (stereo not given): 83.4 µM (active); `COc1ccc2nc(COC(=O)c3cccs3)c(C(C)=O)[n+]([O-])c2c1`: “inactive”.
Next, `C[C@@H]1O[C@@H](OC2C(O)C(OCCc3ccc(O)c(O)c3)OC(CO)C2OC(=O)/C=C/c2ccc(O)c(O)c2)[C@H](O)[C@H](O)[C@H]1O` (stereo not given in full): 6.02 µM (active); `O=C(COc1ccc2ccccc2c1)Nc1ccc(Cc2ccncc2)cc1`: “inactive”; `Cc1cc(C)c2c(=O)n(CC(=O)N3CCC(N4CCCCC4)CC3)sc2n1`: “inactive”.
For `CN=c1scc(C)n1/N=C/c1cc(Br)c(O)c(OC)c1`, the IC50 is 5.68 µM (active).
As for `CCCn1c(SCC(=O)N2CCCC(C)C2)nnc1-c1ccccn1` (stereo not given), the IC50 result is “inactive”.
In the case of `O=C(O)c1ccc(Nc2cc(Cl)c3nonc3c2[N+](=O)[O-])cc1`, the IC50 entry is “inactive”.
Next, `O=C1NC(=Nc2ccc(O)cc2)S/C1=C\C=C\c1ccco1`: 3.48 µM (active).
As for `C[C@H](CCC(=O)O)[C@H]1CC[C@H]2[C@@H]3CC[C@@H]4C[C@H](O)CC[C@]4(C)[C@H]3CC[C@]12C`, the IC50 result is “inactive”.
The figure for `CCOc1ccc(OCCC(=O)OCC(=O)N2CCN(S(=O)(=O)c3ccc(C)cc3)CC2)cc1` is 10.1 µM (active); for `COc1cc(OC)c(C2CC(=O)N3CN(c4ccc(C)cc4)CSC3=C2C#N)cc1OC` (stereo not given) it is 68 µM (active); for `Nc1nc2ccc(O)cc2s1` it is 2.36 µM (active).
Next, `Cc1nc(C)c(-c2csc(Nc3ccc(N)cc3)n2)s1`: 7.48 µM (active).
As for `COc1cc(C#CC#CCN2CCCCC2)ccc1O`, the IC50 is 5.76 µM (active).
Next, `Clc1cc(NCc2cccs2)ccc1N1CCOCC1`: 31.5 µM (active); `OCC1CCCN(C(=S)Nc2ccc(Nc3ccccc3)cc2)C1` (stereo not given): 3.07 µM (active); `CCOC(=O)c1c(NC(=O)/C=C/C(=O)O)sc(C)c1-c1ccc(C(C)(C)C)cc1`: “inactive”.
The figure for `CNc1nc(-c2ccccc2)[n+](-c2ccc(C)cc2)s1` is 18.6 µM (active).
Take `COc1cccc(-n2c(=O)c3ccccc3n3c(=S)[nH]nc23)c1`: the IC50 was 16.1 µM (active).
The entry for `COc1ccc(C(=O)Nc2ccc3c(c2)CCCN3C(=O)c2cccs2)c(OC)c1` is “inactive”; for `Cc1ccc(OC(=S)Nc2ccc(O)cc2)cc1` it is 7.84 µM (active).
The figure for `Oc1ccc(N=Cc2cc(Br)c(N3CCOCC3)o2)cc1` is 8.18 µM (active); for `COc1cc(C(c2c(C)[nH][nH]c2=O)c2c(C)[nH][nH]c2=O)ccc1OC(C)C` it is 69 µM (active); for `CCOCCCn1c(SCC(=O)Nc2cc(OC)ccc2OC)nc2ccccc2c1=O` it is “inactive”.
As for `Cc1ccc(C)n1-c1ccncc1`, the IC50 result is “inactive”.
In the case of `COc1cc(/C=N/N=C2/C(=O)Nc3ccccc32)cc(OC)c1O`, the IC50 is 5.67 µM (active).
Take `CCCCOC(=O)c1ccc(NC(=O)CSc2nnnn2C)cc1`: the IC50 result is “inactive”.
Take `C=CCOc1ccc(CNc2ccc3[nH]c(=O)[nH]c3c2)cc1OCC`: the IC50 is 3.26 µM (active).
The figure for `CN(C)c1ccc(CNc2ccc3c(c2)ncn3C)cc1` is 13.5 µM (active); for `CCSc1nc2ccccc2n1CC(=O)OC` it is “inactive”; for `COc1cc(/C=C2/C(C)=C(C#N)c3nc(N)c(C#N)c(C)c32)ccc1OCC(=O)O` it is “inactive”.
The figure for `CCOc1cc(N2CCOCC2)c(OCC)cc1NS(=O)(=O)c1ccc(Cl)s1` is 6.56 µM (active).
Next, `CN(C)c1ccc(Nc2nc(-c3cccnc3)cs2)cc1`: 5.96 µM (active).
Regarding `C=CCOc1c(CNc2ccc3[nH]c(=O)[nH]c3c2)cccc1OC`, the IC50 was 3.28 µM (active).
In the case of `CCCCOC(=O)c1ccc(NC(=O)Nc2ccc(OC)c(OC)c2)cc1`, the IC50 entry is “inactive”.
Next, `CCOC(=O)c1cc(NC(=O)c2cccnc2)ccn1`: “inactive”; `O=C(O)c1cc(-c2ccco2)nc2cc3ccccc3cc12`: “inactive”.
In the case of `CN(CC(=O)Nc1ccccc1Br)C(=O)c1cc(S(=O)(=O)N(C)C)ccc1N1CCCC1`, the IC50 entry was “inactive”.
Next, `CC1(C)Nc2ccc(O)cc2-c2c1ssc2=S`: 14.6 µM (active); `CCCCCC(=O)NNC1CC(=O)N(c2cccc(OCC)c2)C1=O` (stereo not given): “inactive”.
The figure for `O=C1CCCC/C1=C\Nc1ccc(O)cc1` is 4.32 µM (active); for `COc1cc(/C=C2\C(=N)N3N=C(S(C)(=O)=O)SC3=NC2=O)ccc1OS(=O)(=O)c1ccc(C)cc1` it is 28.6 µM (active); for `CN(Cc1ccco1)S(=O)(=O)c1nnc(NC(=O)c2cccc(Cl)c2)s1` it is “inactive”.
Next, `COc1cc(/C=C2/C(=O)NN(c3cccc(C)c3)C2=O)ccc1OC(=O)c1ccco1`: 27.4 µM (active).
For `Cc1cc(C(F)(F)F)nc2c(Cl)c(C(C)(C)C)nn12`, the IC50 entry is “inactive”.
As for `CCOC(=O)CN(C(=O)CSc1nnc2c(n1)[nH]c1ccccc12)c1ccccc1`, the IC50 entry was “inactive”.
The entry for `Cc1ccc(/C=N/N2C(=O)c3ccccc3NC2c2ccc(C)cc2)cc1` (stereo not given) is “inactive”.
Next, `COc1cc2c(cc1OC)-c1cc(Nc3ccc(N(C)C)cc3)nc(=O)n1CC2`: 1.76 µM (active); `CSc1nc(O)c(C(c2ccc(OC(C)C)cc2)c2c(O)nc(SC)[nH]c2=O)c(=O)[nH]1`: “inactive”.
